What was measured:
Test in all cases: PBM binding z-score (relative to random genomic background probes); higher = stronger binding; sequences stand for … in GC…GCGATTGACAGCGTAGAATGAAGG
[1] = system: PPARg:RXRa DBDmut IVT, anti-RXR (DBD mutation: RXRa K156A/R161A, NR concentration 270 nM, RXRa partner concentration 90 nM)
Summary of the method: (§1)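 Binding buffer was PBS pH 7.4 with 2% milk, 0.02% Triton X-100, 1 mM DTT, 0.2 mg/mL BSA and 0.4 mg/ml salmon testes DNA. In it, ligand-free nuclear receptor dimers were incubated 1 h on custom Agilent 4×180K protein-binding microarrays carrying double-stranded probes. Antibodies against each partner (one per run) detected binding, and z-scores were calculated against random background probes after regression normalization of scanned fluorescence.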

[2] = system: PPARg:RXRa IVT, anti-PPARg (NR concentration 270 nM, RXRa partner concentration 90 nM)
Summary of the method: as §1

[3] = system: PPARg homodimer (NR concentration 180 nM)
Summary of the method: as §1

[4] = system: PXR:RXRa (NR concentration 270 nM, RXRa partner concentration 90 nM)
Summary of the method: as §1

[5] = system: PXR homodimer (NR concentration 270 nM)
Summary of the method: as §1

[6] = system: RARa:RXR (NR concentration 270 nM, RXRa partner concentration 90 nM)
Summary of the method: as §1

[7] = system: RARa homodimer (NR concentration 270 nM)
Summary of the method: as §1

[8] = system: RARb:RXRa (NR concentration 270 nM, RXRa partner concentration 90 nM)
Summary of the method: as §1

[9] = system: RARb homodimer (NR concentration 270 nM)
Summary of the method: as §1

[10] = system: RARg:RXRa (NR concentration 270 nM, RXRa partner concentration 90 nM)
Summary of the method: as §1

[11] = system: RARg homodimer (NR concentration 270 nM)
Summary of the method: as §1

[12] = system: RXRa DBDmut IVT, anti-RXR (DBD mutation: RXRa K156A/R161A, NR concentration 90 nM)
Summary of the method: as §1

[13] = system: RXRa homodimer (NR concentration 180 nM)
Summary of the method: as §1

[14] = system: THRa:RXRa (NR concentration 90 nM, RXRa partner concentration 90 nM)
Summary of the method: as §1

[15] = system: THRa homodimer (NR concentration 90 nM)
Summary of the method: as §1

[16] = system: VDR:RXRa (NR concentration 270 nM, RXRa partner concentration 90 nM)
Summary of the method: as §1

[17] = system: VDR homodimer (NR concentration 270 nM)
Summary of the method: as §1

Sequence	PBM binding z-score [1]	PBM binding z-score [2]	PBM binding z-score [3]	PBM binding z-score [4]	PBM binding z-score [5]	PBM binding z-score [6]	PBM binding z-score [7]	PBM binding z-score [8]	PBM binding z-score [9]	PBM binding z-score [10]	PBM binding z-score [11]	PBM binding z-score [12]	PBM binding z-score [13]	PBM binding z-score [14]	PBM binding z-score [15]	PBM binding z-score [16]	PBM binding z-score [17]
CCGAGTAGGTTACGCGGGGGCATTCAGTGCGAAT	4.28	4.82	1.38	5.72	7.61	3.67	0.0169	2.29	2.09	3.1	2.15	1.8	2.23	4.51	0.878	5.48	3.76
TCGAGTAGGTTACGGGGGCATACAGGGATGAAGA	5.24	5.71	3.33	2.97	1.54	3.27	0.305	2.65	2.05	3.68	2.84	1.44	3.07	3.53	1.18	–	2.83
CTATGAAGGTTAAGGGGGTCATTCAGTTTGAAAG	3.68	5.15	4.25	6.22	13.8	6.01	2.51	4.05	4.39	5.59	4.32	2.92	6.52	3.97	2.22	7.95	6.88
CCGAGTAGTTTACGAGGGGGCATTCAGTGCGAAT	1.32	0.828	0.86	3.29	4.22	2.06	0.00505	1.4	1.7	1.92	1.48	2.08	1.37	2.54	0.595	4.03	3.37
CAATGTAGGTTAAGGGGGTCATTCAGTTTGAAAG	7.92	7.9	7.74	6.21	13.1	6.32	4.17	3.72	4.09	5.27	3.94	3	5.94	3.9	2.81	7.74	6.76
TCGAGTAGGTTACGGGGGCTTTCAGGGATGAAGA	4.35	4.61	0.803	1.87	0.25	1.99	-0.0109	1.69	1.29	1.96	1.19	1.17	1.69	2.43	0.921	2.02	0.544
CCGAGTAGGGTACGAGGGGGCATTCAGTGCGAAT	2.87	3.56	0.861	3.15	3.37	1.71	-0.0964	1.36	1.62	1.87	1.59	1.73	1.03	2.64	0.475	4.33	4.03
CCGAGTAGGTTACGAGGGGCCATTCAGTGCGAAT	4.13	3.51	0.766	2.92	1.09	1.11	0.136	1.47	1.53	1.3	1.23	0.177	0.889	3.34	-0.418	–	0.802

From the supplement of paper PMC6555819
